Data reported in PubChem BioAssay.
Results with a measured potency or affinity are listed apart. Calls of active or inactive are those of the source. Unless noted, no rule for the calls is given here.

Target: Calcium-dependent protein kinase 1 (Plasmodium falciparum (isolate 3D7)) (UniProt P62344)
Assay: PfCDPK1 kinase inhibitors, biochemical, TCAMS library (AID 1159585; cut-off not given, nearly all actives have IC50 up to about 0.98 µM;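 also: inhibitors leave more ATP so luminescence rises with inhibition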)
Conditions: recombinant PfCDPK1, Kinase-Glo ATP depletion luminescence

Calcium-dependent protein kinase 1 (Plasmodium falciparum (isolate 3D7)), sequence (P62344 whole entry, looked up): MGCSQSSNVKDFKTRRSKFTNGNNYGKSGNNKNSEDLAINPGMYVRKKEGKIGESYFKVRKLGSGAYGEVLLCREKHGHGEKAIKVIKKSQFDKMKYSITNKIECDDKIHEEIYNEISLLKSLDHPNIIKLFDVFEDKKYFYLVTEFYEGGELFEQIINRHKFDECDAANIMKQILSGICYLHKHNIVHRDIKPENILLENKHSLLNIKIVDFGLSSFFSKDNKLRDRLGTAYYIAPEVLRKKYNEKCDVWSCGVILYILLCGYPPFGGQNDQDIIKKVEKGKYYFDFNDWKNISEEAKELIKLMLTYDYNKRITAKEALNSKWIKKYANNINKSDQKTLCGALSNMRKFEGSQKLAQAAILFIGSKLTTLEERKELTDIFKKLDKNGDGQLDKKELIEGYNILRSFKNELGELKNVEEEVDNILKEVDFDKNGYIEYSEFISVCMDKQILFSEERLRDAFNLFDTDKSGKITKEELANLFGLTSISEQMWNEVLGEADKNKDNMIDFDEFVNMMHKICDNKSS

outcome, inactive:
C=CCN1C(=O)C(C(C)=O)=C(O)C1c1ccccc1 (centres undefined)
O=[N+]([O-])c1cccc(CNCC2CCN(Cc3ccc4ccccc4c3)CC2)c1
COc1ccc2nccc([C@@H](O)CN3CCC(NC(=O)c4[nH]c5ccccc5c4-c4ccccc4)CC3)c2c1
OC(CNc1cccc(Cl)c1)Cn1c2ccc(Cl)cc2c2cc(Cl)ccc21 (centres undefined)
Cc1cc(N[C@@H](Cc2ccccc2)C(=O)Nc2ccccc2)nc(NCCc2cccnc2)n1
Cc1cccc2[nH]c(-c3cccc(-c4cccc(NC(=O)c5ccoc5)c4)c3)nc12
CC(C)CCN1CCC(Oc2ccc(NC(=O)c3ccc(F)cc3)cc2Cl)CC1
Cc1cccc2[nH]c(-c3cccc(-c4cccc(CNCc5cnn(-c6ccccc6)n5)c4)c3)nc12
CC1(CCc2ccccc2)N=C(Nc2ccc(Cl)cc2)N=C(N)C1c1ccc(Cl)c(Cl)c1 (centres undefined)
Cc1[nH]c(C)c(-c2ccc(OCc3cc(C(F)(F)F)cc(C(F)(F)F)c3)nc2)c(=O)c1Br
O=C1C([N+](=O)[O-])=C(O)c2cccc(F)c21
Oc1ccc(Cl)cc1Nc1nc(C(F)(F)F)nc2ccccc12
Cc1ccc2nc(C)n(C3CCN(C(=O)C4(c5ccccc5)CC4)CC3)c2c1
CCCCCc1ccc(N2C(N)=NC(N)=NC2(C)C)cc1
O=S(=O)(c1ccc(Cl)cc1Cl)N1CCCCC(c2ccc(C(F)(F)F)cc2)=N1
O=C(NCc1ccccc1)c1ncn(CCCN2CCC(N3CCCC3)CC2)c1-c1ccc(Cl)c(Cl)c1
CC[C@H]1CN2CCc3cc(OC)c(OC)cc3[C@@H]2C[C@@H]1CC1=NCCc2c1[nH]c1ccc(OCc3ccccc3)cc21
CCNc1cc(CCCC(=O)OCC)nc(Nc2ccc(C)cc2)n1
CN1CCC(NCc2cccc(-c3ccc(S(=O)(=O)NCCc4ccccn4)cc3)c2)CC1
Clc1ccc(Sc2cncnc2N2CCOCC2)cc1
Cc1cc2ccc(-c3cccc(CN)c3)cc2nc1N
CC(=O)N1CCN(c2ccc(NC(=O)c3oc(-c4ccccc4)nc3C(F)(F)F)cn2)CC1
COc1cc(Nc2nccc(N3CCC(NS(=O)(=O)c4ccc(NC(C)=O)cc4)CC3)n2)cc(OC)c1OC
CCNc1cc(-c2cccc(OC)c2)nc(Nc2ccc(F)cc2)n1

Target: Plasmodium falciparum protein kinase 6 (PK6, PF3D7_1337100) (UniProt Q8IDW1)
Sequence (Q8IDW1 1-305): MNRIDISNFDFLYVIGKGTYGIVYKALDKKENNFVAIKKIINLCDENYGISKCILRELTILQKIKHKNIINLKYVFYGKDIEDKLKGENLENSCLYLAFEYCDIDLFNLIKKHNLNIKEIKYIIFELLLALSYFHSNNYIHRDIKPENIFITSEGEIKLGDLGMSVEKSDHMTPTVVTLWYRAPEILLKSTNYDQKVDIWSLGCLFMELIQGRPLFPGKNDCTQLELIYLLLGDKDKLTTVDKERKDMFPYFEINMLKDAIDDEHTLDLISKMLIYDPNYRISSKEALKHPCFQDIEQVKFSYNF
Assay: PfPK6 kinase inhibitors, biochemical, TCAMS library (AID 1159586)
Conditions: recombinant PfPK6, Kinase-Glo ATP depletion luminescence

outcome, inactive:
O=[N+]([O-])c1cccc(C=NNc2ccnc3cc(F)ccc23)c1
COc1cc(N(Cc2ccc(F)cc2)C(=O)c2ccc(-c3ccccc3)cc2)ccc1OCCN1CCCC1
CCCCNc1c(C(=O)OCC)c(C)nc2c1[nH]c1ccccc12
COc1ccc(/C=C/C(=O)NCCCCCN2CCC(c3c[nH]c4ccccc34)CC2)cc1O
CCc1cc2c(Sc3nnc(N)s3)ncnc2s1
CCCc1cc(=O)oc2cc(OC)c(C(=O)CC(C)C)c(OC)c12
O=C(NOCCOc1ccccc1)c1ccccc1
CC(c1cccc(S(=O)(=O)NCc2cccc(C(F)(F)F)c2)c1)N1CCC(N2CCCCC2)CC1 (centres undefined)
CC1CCN(c2nc(C(=O)NCCc3ccc(Cl)c(Cl)c3)c(C(C)C)s2)CC1
OCCN1CCN(Cc2cccc(-c3ccc(-c4nc5ccc(C(F)(F)F)cc5[nH]4)cc3)c2)CC1
Cc1cnc(-c2ccc(NC(=O)c3coc4ccc(N5C[C@@H](C)N(C)[C@@H](C)C5)cc34)cc2)o1
CN1CCC(NCc2cccc(-c3cccc(S(=O)(=O)NCc4ccccc4)c3)c2)CC1
COc1ccc(CNC2CCN(C)CC2)cc1-c1ccc(S(=O)(=O)NC2CCC2)c(C)c1
CN1CCN(CCCN(Cc2csc(-c3ccc(CNCc4ccccc4)cc3)n2)S(=O)(=O)c2ccccc2Cl)CC1
Cc1ccc(-c2cccc3c(NC(=O)Nc4ccc5nccc(N6CCN(C)CC6)c5c4)cccc23)cn1
CCCCCCCCOc1c(OCC)cc(Cc2cnc(N)nc2N)cc1OCC
C=CCN1C(=O)C(C(C)=O)=C(O)C1c1ccccc1 (centres undefined)
O=[N+]([O-])c1cccc(CNCC2CCN(Cc3ccc4ccccc4c3)CC2)c1
COc1ccc2nccc([C@@H](O)CN3CCC(NC(=O)c4[nH]c5ccccc5c4-c4ccccc4)CC3)c2c1
OC(CNc1cccc(Cl)c1)Cn1c2ccc(Cl)cc2c2cc(Cl)ccc21 (centres undefined)
Cc1cc(N[C@@H](Cc2ccccc2)C(=O)Nc2ccccc2)nc(NCCc2cccnc2)n1
Cc1cccc2[nH]c(-c3cccc(-c4cccc(NC(=O)c5ccoc5)c4)c3)nc12
CC(C)CCN1CCC(Oc2ccc(NC(=O)c3ccc(F)cc3)cc2Cl)CC1
Cc1cccc2[nH]c(-c3cccc(-c4cccc(CNCc5cnn(-c6ccccc6)n5)c4)c3)nc12
CC1(CCc2ccccc2)N=C(Nc2ccc(Cl)cc2)N=C(N)C1c1ccc(Cl)c(Cl)c1 (centres undefined)
Cc1[nH]c(C)c(-c2ccc(OCc3cc(C(F)(F)F)cc(C(F)(F)F)c3)nc2)c(=O)c1Br
O=C1C([N+](=O)[O-])=C(O)c2cccc(F)c21
Oc1ccc(Cl)cc1Nc1nc(C(F)(F)F)nc2ccccc12
Cc1ccc2nc(C)n(C3CCN(C(=O)C4(c5ccccc5)CC4)CC3)c2c1
CCCCCc1ccc(N2C(N)=NC(N)=NC2(C)C)cc1
O=S(=O)(c1ccc(Cl)cc1Cl)N1CCCCC(c2ccc(C(F)(F)F)cc2)=N1
O=C(NCc1ccccc1)c1ncn(CCCN2CCC(N3CCCC3)CC2)c1-c1ccc(Cl)c(Cl)c1
CC[C@H]1CN2CCc3cc(OC)c(OC)cc3[C@@H]2C[C@@H]1CC1=NCCc2c1[nH]c1ccc(OCc3ccccc3)cc21
CCNc1cc(CCCC(=O)OCC)nc(Nc2ccc(C)cc2)n1
CN1CCC(NCc2cccc(-c3ccc(S(=O)(=O)NCCc4ccccn4)cc3)c2)CC1
Clc1ccc(Sc2cncnc2N2CCOCC2)cc1
Cc1cc2ccc(-c3cccc(CN)c3)cc2nc1N
CC(=O)N1CCN(c2ccc(NC(=O)c3oc(-c4ccccc4)nc3C(F)(F)F)cn2)CC1
COc1cc(Nc2nccc(N3CCC(NS(=O)(=O)c4ccc(NC(C)=O)cc4)CC3)n2)cc(OC)c1OC
CCNc1cc(-c2cccc(OC)c2)nc(Nc2ccc(F)cc2)n1
